Shiga inhibitor = Shiga toxin inhibition. Vero cells, Shiga toxin protein synthesis inhibition reporter. inhibition, % at 38.7 µM. actives 9.2% (n = 290,000); in the data active = inhibition mostly above about 28%, no sharp cut-off; inactive = mostly below about 43%; also: 0% is about no effect
Pf growth 48h = P. falciparum growth inhibition at 48 hours (one generation) | P. falciparum luciferase growth in erythrocytes, 48 h | Potency, µM (highest dose often 28.7 µM), for inactives: at the top dose activity change, negative = inhibition, hits mostly inhibitors | actives 5.9% (n = 310,000); active = well fitted inhibition curve with a large enough effect; inconclusive = small, poorly fitted or top-dose-only effect, or another doubt; inactive = no such curve, though single readings can be large or run the other way; also: potency is read from the fitted curve at half-maximal effect; % is scaled to controls: 0 for no effect and ±100 for the full control effect
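Erythrocytes infected with P. falciparum carrying an integrated firefly luciferase reporter (2% hematocrit, 0.1% parasitemia final) were exposed to compounds in RPMI 1640 with 0.5% Albumax at 37 C, 5% CO2. Growth inhibition was scored as reduced luminescence.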
Pf growth 96h = inhibits malaria parasite growth, 96 h; P. falciparum luciferase reporter growth, 96 h; Potency, µM (highest dose often 28.7 µM), without a hit: at the top dose activity change, negative = inhibition, actives largely listed as inhibitors; actives 6.9% (n = 320,000); AID 504834; active = well fitted inhibition curve with a large enough effect; inconclusive = small, poorly fitted or top-dose-only effect, or another doubt; inactive = no such curve, though single readings can be large or run the other way; also: potency is read from the fitted curve at half-maximal effect; % is scaled to controls: 0 for no effect and ±100 for the full control effect
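Luminescence readout: decreased luciferase signal marks inhibited growth of reporter-expressing P. falciparum in infected red cells (2% hematocrit, 0.05% parasitemia final), exposed to compound two generations (96 h, 37 C, 5% CO2).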
NS1 inh = influenza NS1 inhibition; Potency, µM (doses to about 46.1 µM), for inactives: top-dose activity, positive = more growth; actives 0.4% (n = 270,000); also: potency is read from the fitted curve at half-maximal effect; actives are rising curves; nearly all actives have a fitted effect of over 50% in size
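A cell-based growth assay was used: compounds that relieve NS1-induced slow growth of budding yeast raise OD600. Assay medium was yeast nitrogen base with ammonium sulphate and -URA supplement, pH 6.0, with 2% galactose.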
Cycloheximide cs = counter-screen hit for Shiga toxin inhibitors, cycloheximide | cell reporter, cycloheximide protein synthesis inhibition counterscreen | max response, % | actives 12% (n = 300,000); in the data active = max response mostly above about 13%, no sharp cut-off; inactive = mostly below about 14%; also: read at 38.3 µM for the half of the compounds with a filed dose; 0% is about no effect
SARS PLP yeast = blocks SARS-CoV papain-like protease in a yeast assay. S. cerevisiae expressing SARS-CoV PLpro, growth rescue. Potency, µM (top dose mostly 32.9 µM), for inactives: at the highest dose activity, positive = growth rescue, actives largely listed as activators. actives 0.19% (n = 330,000); also: potency is read from the fitted curve at half-maximal effect; 0% is about no effect; nearly all actives have a fitted effect of over 55% in size
* marks the source's active call; other numbers are inactive results; ? = inconclusive; . = no result given; [ ] = remark or other dose. Sampled rows, rich in hits. Any-hit rate of the full collection: about 21%. Unless noted, calls follow the shape of the full dose curve.

SMILES	Shiga inhibitor	Pf growth 48h	Pf growth 96h	NS1 inh	Cycloheximide cs	SARS PLP yeast
COc1ccc(NC(=O)c2c(C)noc2-c2snnc2C)cc1	-15	13µM*	2.9µM*	2%	11	-1%
O=C(Nc1ccc(F)cc1)Nc1ccc2c(c1)CCC2	68*	3%	178%	-2%	49*	0%
O=C(Nc1cccc(F)c1)Nc1ccc2c(c1)C(=O)OC2	34	26%	34%	?	8	0%
Nn1c(SCC(=O)Nc2nccs2)nnc1-c1cccnc1	.	-11%	-28%	.	.	-7%
Cn1c(NCCN(CCO)CCCc2ccc([N+](=O)[O-])cc2)cc(=O)n(C)c1=O	.	-29%	?	.	.	.
CCCCN(C)CCNC(=O)CN1C(=O)CSc2ccc(S(=O)(=O)N3CCCCC3)cc21	16	-18%	38%	-1%	1	-1%
Cc1ccc(Nc2nc(N)nc(CSc3nc4ccccc4s3)n2)cc1	37*	-3%	-5%	12%	37*	-23%
C/C=C(/C)C(=O)Nc1cccc(C2=NOC3(C2)C[C@H](C(N)=O)N(C(=O)Cc2ccc([N+](=O)[O-])cc2)C3)c1 (stereo not given in full)	-5	12µM*	?	-1%	-5	1%
O=C1NC(=O)C(=Cc2ccc(SC3CCCCC3)o2)C(=O)N1	51*	23%	-38%[5.75 µM]	.	12	3%
COc1ccc(CNC(=O)COC(=O)CN2C(=O)C3CC=CCC3C2=O)cc1 (stereo not given)	.	.	.	.	.	0%
COc1ccc(NC(=O)N2CCCc3ccccc32)cc1	122*	47%	-7%	-11%	18*	-7%
CC(C)NCC(O)c1ccc2ccccc2c1 (stereo not given)	.	1.5µM*	4.7µM*	.	.	.
O=C(CNC(=O)c1ccc(F)cc1)N/N=C/c1cc(Br)ccc1OC(=O)/C=C/c1ccco1	1	13µM*	?	-1%	-2	-1%
COc1ccc(/C=C2\CCc3ccccc3C2=O)cc1O	42*	214%	252%	-90%	22*	-10%
COc1ccc(Nc2ncnc3sc(-c4ccccc4)cc23)cc1	-27	?	-2%	-4%	-6	-8%
O=C(Nc1cccc(C(=O)Nc2ccc(S(=O)(=O)O)c3cc(S(=O)(=O)O)cc(S(=O)(=O)O)c23)c1)Nc1cccc(C(=O)Nc2ccc(S(=O)(=O)O)c3cc(S(=O)(=O)O)cc(S(=O)(=O)O)c23)c1	.	.	.	-5%	.	.
O=C(CSc1ccccc1)Nc1ccc(Cl)c(S(=O)(=O)N2CCOCC2)c1	.	.	.	.	.	3%
CN(CCC#N)C(=O)CSc1ncnc2sc(-c3ccccc3)cc12	62*	-2%	?	-9%	31*	1%
Cc1cc(C)cc(NC(=S)Nc2cccc3cnccc23)c1	-17	2.1µM*	?	.	6	-3%
COc1cccc(COC(=O)C2CCN(S(=O)(=O)c3ccc(F)cc3)CC2)c1OC	.	2%	27%	.	.	-6%
Cc1ccc2nc(NC(=O)CCn3cccc3)sc2c1	53*	90%	?	.	22*	0%
Cc1cc(NC(=O)COC(=O)[C@H](Cc2c[nH]c3ccccc23)NC(=O)c2ccc(F)cc2)no1	36	67%	33%	-12%	-1	-1%
COc1cc2c(cc1NC(=O)COC(=O)Cn1cnc3ccccc31)oc1ccccc12	79*	63%	-2%	-55%	36*	-31%
COc1ccc(/C=N\NC(=O)c2ccccc2Cl)cc1COc1c(F)c(F)c(F)c(F)c1F	16	5%	22%	4%	15	?
O=[N+]([O-])c1ccc(Cl)cc1Sc1nc2ccccc2o1	17	8.3µM*	8%	-16%	0	-13%
SMILES	Shiga inhibitor	Pf growth 48h	Pf growth 96h	NS1 inh	Cycloheximide cs	SARS PLP yeast
Cc1ccc(SCC(=O)NC(=O)NC2CCCC2)c(C)c1	.	11%	40%	.	.	3%
COC(c1ccccc1)c1nnc(CCC(=O)N(C)Cc2cccc(-n3cccn3)c2)o1 (stereo not given)	107*	-5%	-19%	-6%	33*	-1%
COc1ccc(CNC(=O)C2CCC(CNS(=O)(=O)c3ccccc3)CC2)cc1 (stereo not given)	3	3.7µM*	0%	-6%	1	1%
O=C1Cc2ccccc2C(=O)N1c1cccc(Cl)c1	3	-6%	1%	3%	3	1%
CN(C)/C=C(/C(=O)c1ccccc1)n1cncn1	-11	1%	33%	0%	-2	-1%
CCc1ccc(OCCCC(=O)Nc2ccc(N3CCOCC3)cc2)cc1	1	-18%	7.4µM*	2%	2	0%
COc1ccc(CC(=O)N/N=C(\C)CC(=O)Nc2ccc(N(C)C)cc2)cc1OC	-5	?	21%	2%	-3	-2%
CCN(CC(=O)Nc1ccc(OC)cc1)C(=O)c1ccccc1Sc1ccccc1C#N	.	?	18%	.	.	-2%

Source: PubChem (National Center for Advancing Translational Sciences (NCATS))
